The values that follow come from PubChem BioAssay.

Experiment [1] in a line: inhibitors of TNFa-induced NFkB p65 translocation, primary screen, imaging, HUVEC, MLSMR starter and 10KST1 sets (AID 438;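 active means inhibition above 20% together with a positive visual image hit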;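 further: compound added about 3h40 before a 20 min TNFalpha stimulation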;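 on inhibition: signal is the nuclear over cytoplasmic p65 intensity ratio per well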). The note with it: HUVEC TNFa-induced p65 nuclear translocation; cell count: measured here: nuclei count (cytotoxicity indicator), at 2.08 µM; inhibition: at 2 µM, stronger effect = higher value, 0% TNFa-plus-vehicle, 100% no-TNFa wells.
Experiment [2] is described as follows: reduction of polyQ htt aggregates in cells – imaging, exon1htt(103Q)mCFP cells, high-content imaging, primary screen (AID 483;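 active means visual image review flags a hit and inhibition of aggregation exceeds 20%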;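 further: compound exposure lasted 3 days before fixation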;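 on nuclei count: percent of the per-plate median nuclei count of sample wells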). The conditions noted are these: exon1htt(103Q)mCFP cell line, aggregate imaging, at 2 µM; inhibition of aggregation: stronger effect = higher value; nuclei count: measured here: cell count, toxicity.
Experiment [3] in a line: endothelial E-selectin expression blockers – imaging, HUVEC, immunofluorescence, MLSMR starter and 10KST1 sets, primary screen (AID 487;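 active means visually confirmed hit in the image check and inhibition above 20%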;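 on inhibition: signal is fraction of cell area covered by stained E-selectin grains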;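 on nuclei count: 100% = median nuclei count of all wells on the same plate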). The note with it: HUVEC TNFalpha-induced E-selectin immunofluorescence imaging, at 2 µM; inhibition: stronger effect = higher value; nuclei count: measured here: cell number, toxicity.
Experiment [4] addresses Voltage-gated potassium channel subunit beta-2 (Rattus norvegicus) (UniProt P62483). The experiment can be described thus: inhibitors of rat Kvbeta2 reductase activity – biochemical, NADPH fluorescence, primary screen (AID 622;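 active means fluorescence slope higher than the sample average by over 3 SD, cut at about -0.22 in these data, passing the limit was not always enough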;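 further: slope of raw intensity against log time taken from 70 to 1610 s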). The note with it: recombinant KvBeta, 4-cyanobenzaldehyde reduction, at 10 µM, stronger effect = higher value.
For experiment [5] the target is unchanged. The experiment can be described thus: enhancers of rat Kvbeta2 NADPH turnover – biochemical, NADPH fluorescence, primary screen (AID 623).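 Further: fluorescence intensity change per second fitted from 20 to 320 s.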 The note with it: Recombinant KvBeta, NADPH fluorescence decrease slope, 10 min; at 10 µM; stronger effect = lower value.
Experiment [6] addresses Alpha-2C adrenergic receptor (Homo sapiens) (UniProt P18825). Kind of experiment: compounds altering alpha2C-coupled GIRK flux – cell-based, HEK293 alpha2C/GIRK1/2, thallium flux, primary screen (AID 624;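 active means fluorescence slope after compound addition differing from the mean of all screened samples at 99.7% confidence, in either direction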;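 further: slope of fluorescence ratio to pre-addition baseline per second over 15 to 24 s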). The note with it: thallium flux BTC fluorescence, at 10 µM, actives lie on both sides.
Experiment [7] can be described thus: blockers of RIG-like receptor reporter activation – cell-based, Sendai virus stimulus, luciferase, 10K MLSCN set, TLR/RLR signaling modifier project, primary screen (AID 602276;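 active means inhibition at or above 50% at 10 µM; inactive means inhibition below 50%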;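 further: firefly luciferase from ISG56 promoter only with Renilla not read in this screen; 0% = Sendai virus plus DMSO and 100% = medium plus DMSO without virus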). The note with it: HEK293 RL24 IRF3 luciferase reporter, at 10 µM, stronger effect = higher value. A general note: Reporter assays use an easily measured gene product as a stand-in for the process of interest.

The nature of experiment [8]: TLR3 IRF3 reporter activation blockers – cell-based, poly I:C stimulus, luciferase, 10K MLSCN set, primary screen (AID 602277;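 active means inhibition of the reporter signal at or above 50%; inactive means inhibition below 50%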). The conditions noted are these: HEK293-TLR3 RL24 IRF3 luciferase reporter, at 10 µM, stronger effect = higher value.

SMILES strings stand for the structures. Active and inactive are the calls of the source.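 How the source made its calls, unless noted: active means NADPH fluorescence slope more negative than the mean of all samples by about 3 SD, 99.7% confidence; inactive means the rest.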

Voltage-gated potassium channel subunit beta-2 (Rattus norvegicus), sequence (P62483 whole entry, looked up): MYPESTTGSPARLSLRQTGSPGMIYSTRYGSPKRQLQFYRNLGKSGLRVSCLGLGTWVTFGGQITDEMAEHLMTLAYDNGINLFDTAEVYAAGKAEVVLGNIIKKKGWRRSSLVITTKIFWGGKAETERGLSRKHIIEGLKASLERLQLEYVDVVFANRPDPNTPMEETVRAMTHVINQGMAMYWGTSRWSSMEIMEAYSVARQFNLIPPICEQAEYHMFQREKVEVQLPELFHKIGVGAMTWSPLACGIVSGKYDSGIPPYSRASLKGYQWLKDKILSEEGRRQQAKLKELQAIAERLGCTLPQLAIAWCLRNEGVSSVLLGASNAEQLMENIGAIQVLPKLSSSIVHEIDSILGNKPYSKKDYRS
Alpha-2C adrenergic receptor (Homo sapiens), sequence (P18825 whole entry, looked up): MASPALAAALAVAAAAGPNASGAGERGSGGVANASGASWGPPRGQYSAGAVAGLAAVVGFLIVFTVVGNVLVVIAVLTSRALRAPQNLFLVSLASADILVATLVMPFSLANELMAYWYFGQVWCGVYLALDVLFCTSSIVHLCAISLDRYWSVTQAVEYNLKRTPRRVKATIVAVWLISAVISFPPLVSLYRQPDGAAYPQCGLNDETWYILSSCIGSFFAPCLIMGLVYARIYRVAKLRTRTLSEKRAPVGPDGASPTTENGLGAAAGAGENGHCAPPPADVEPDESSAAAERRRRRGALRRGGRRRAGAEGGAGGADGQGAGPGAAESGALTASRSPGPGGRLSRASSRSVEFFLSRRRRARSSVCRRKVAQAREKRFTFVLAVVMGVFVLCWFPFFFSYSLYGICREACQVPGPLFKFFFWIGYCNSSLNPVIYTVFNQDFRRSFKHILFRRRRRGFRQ

In the case of `CCOC(=O)Cc1csc(NC(=O)CN(C)S(=O)(=O)c2ccc3c(c2)CCC(=O)N3)n1`, in experiment [1], the cell count is 585. Moreover, the inhibition – broadly, the change of the read-out against control, counted positive when it falls – in experiment [1] is 12.6% (inactive); in experiment [3], 40.4% (inactive); in experiment [7], 25.7% (inactive); in experiment [8], 21.7% (inactive). The inhibition of aggregation in experiment [2] is -126% (inactive). The figures for the nuclei count in experiment [2] and in experiment [3] were 29.2% and 111%, respectively. In experiment [4], the fluorescence slope is -0.521 (inactive). Also, the NADPH fluorescence slope in experiment [5] was -3.1e-05 (inactive). Moreover, the slope in experiment [6] was 0.00704 (inactive).

In the case of `CCCS(=O)(=O)N1CCCC(C(=O)NC(C)c2ccc3c(c2)OCCO3)C1` (stereo not drawn), in experiment [1], the cell count turned out to be 719. For the same molecule, the inhibition is -10.9% (inactive) in experiment [1], -26.6% (inactive) in experiment [3], 9.72% (inactive) in experiment [7] and 13.6% (inactive) in experiment [8]. Besides, in experiment [2], the inhibition of aggregation was 0.2% (inactive). The nuclei count in experiment [2] was 101%; in experiment [3], 100%. In addition, the fluorescence slope in experiment [4] is -0.475 (inactive). Further, the NADPH fluorescence slope in experiment [5] was 1.2e-05 (inactive). For the same molecule, the slope in experiment [6] was 0.00535 (inactive).

`CC1=C(C)CC2C(=O)N(c3cccc4ccccc34)C(=O)C2C1` (stereo not drawn): the cell count in experiment [1] worked out at 705. For the same molecule, the inhibition in experiment [1] was -2.3% (inactive); in experiment [3], -28.7% (inactive); in experiment [7], 0.65% (inactive); in experiment [8], 28.7% (inactive). The inhibition of aggregation in experiment [2] is 1.2% (inactive). Also, the nuclei count in experiment [2] and in experiment [3] was 106% in each case. Further, the fluorescence slope in experiment [4] is -0.569 (inactive). For the same molecule, in experiment [5], the NADPH fluorescence slope is -2.7e-05 (inactive). In experiment [6], the slope was 0.00739 (inactive).

Regarding `Cc1cc(C)cc(NC(=O)C2CCCN(c3nccc(C)n3)C2)c1` (stereo not drawn), the cell count in experiment [1] came out at 373. Further, the inhibition in experiment [1] was -6% (inactive); in experiment [3] it was -57.3% (inactive); in experiment [7] it was 9.71% (inactive); in experiment [8], 18.5% (inactive). In addition, in experiment [2], the inhibition of aggregation is -20.4% (inactive). The values for the nuclei count in experiment [2] and in experiment [3] were 115% and 117%, respectively. Further, the fluorescence slope in experiment [4] is -0.463 (inactive). For the same molecule, the NADPH fluorescence slope in experiment [5] was -8.4e-05 (inactive). Also, the slope in experiment [6] is 0.00586 (inactive).

Turning to `CCOCCCNC(=O)CS(=O)(=O)Cc1nc(-c2cccc(OC)c2)oc1C`, the cell count in experiment [1] was found to be 558. In addition, the inhibition in experiment [1] was -43.9% (inactive); in experiment [3], -6.1% (inactive); in experiment [7] it was 12.4% (inactive); in experiment [8], 33.7% (inactive). Further, the inhibition of aggregation in experiment [2] was 16% (inactive). Besides, the nuclei count in experiment [2] was 65.2%; in experiment [3], 97.9%. For the same molecule, the fluorescence slope in experiment [4] is -0.596 (inactive). In addition, in experiment [5], the NADPH fluorescence slope is 4.7e-07 (inactive). Also, the slope in experiment [6] is 0.00578 (inactive).

For `Cc1cc2ncn(C(=O)c3c(-c4ccccc4)noc3C)c2cc1C`, the cell count in experiment [1] worked out at 202. Further, the inhibition was -15.9% (inactive) in experiment [1], 25.9% (inactive) in experiment [3], 5.72% (inactive) in experiment [7] and 18.2% (inactive) in experiment [8]. For the same molecule, in experiment [2], the inhibition of aggregation is -7.9% (inactive). Also, the nuclei count was determined as 85.7% in experiment [2] and 99.7% in experiment [3]. Moreover, in experiment [4], the fluorescence slope was -0.433 (inactive). Also, the NADPH fluorescence slope in experiment [5] was -2.6e-06 (inactive). Also, the slope in experiment [6] was 0.00548 (inactive).

As to `COC(=O)CNc1nc(C2CC2)nc2c1nnn2Cc1ccccc1Cl`, the cell count in experiment [1] was found to be 459. For the same molecule, the inhibition is 8.3% (inactive) in experiment [1], 16.5% (inactive) in experiment [3], 18.2% (inactive) in experiment [7] and 17.8% (inactive) in experiment [8]. The inhibition of aggregation in experiment [2] is -0.3% (inactive). Also, the nuclei count in experiment [2] was 83.5%; in experiment [3], 97.5%. Besides, the fluorescence slope in experiment [4] is -0.479 (inactive). Also, the NADPH fluorescence slope in experiment [5] is -0.000128 (inactive). Moreover, in experiment [6], the slope was 0.00514 (inactive).

Regarding `CC(=O)N1CCN(c2ccc(N=Cc3c(O)n(Cc4ccccc4)c(=O)[nH]c3=O)cc2)CC1`, in experiment [1], the cell count was 344. Besides, the inhibition was 6.8% (inactive) in experiment [1], -9.7% (inactive) in experiment [3], 14.1% (inactive) in experiment [7] and 22.9% (inactive) in experiment [8]. Moreover, the inhibition of aggregation in experiment [2] is -13.5% (inactive). The nuclei count in experiment [2] was found to be 102%; in experiment [3] it was 105%. Moreover, the fluorescence slope in experiment [4] is -0.525 (inactive). In addition, the NADPH fluorescence slope in experiment [5] is 1.9e-05 (inactive). Further, the slope in experiment [6] is 0.00469 (inactive).

Turning to `CCOC(=O)N1CCC(NC(=O)c2cc3c(=O)n(C)c4ccccc4c3n2C)CC1`, in experiment [1], the cell count was 701. Also, the inhibition in experiment [1] is -2.8% (inactive); in experiment [3] it was -50.1% (inactive); in experiment [7], 4.95% (inactive); in experiment [8], 28.7% (inactive). Also, in experiment [2], the inhibition of aggregation was 4.2% (inactive). The figures for the nuclei count in experiment [2] and in experiment [3] were 140% and 112%, respectively. Also, the fluorescence slope in experiment [4] is -0.416 (inactive). The NADPH fluorescence slope in experiment [5] was -6.5e-05 (inactive). Besides, the slope in experiment [6] was 0.00503 (inactive).

For the molecule `CN1C(=O)CC(N2CCC(C(N)=O)(N3CCCCC3)CC2)C1=O` (stereo not drawn), the cell count in experiment [1] worked out at 540. The inhibition in experiment [1] is 5.4% (inactive); in experiment [3] it was 10.3% (inactive); in experiment [7], 15% (inactive); in experiment [8], 16.9% (inactive). For the same molecule, the inhibition of aggregation in experiment [2] was -7.1% (inactive). For the same molecule, the nuclei count was 111% in experiment [2] and 117% in experiment [3]. Besides, the fluorescence slope in experiment [4] was -0.593 (inactive). For the same molecule, in experiment [5], the NADPH fluorescence slope was -4.9e-05 (inactive). In experiment [6], the slope is 0.00424 (inactive).

With `c1ccn2c(SCc3cn4ccsc4n3)nnc2c1`, in experiment [1], the cell count came out at 586. The inhibition was -7.3% (inactive) in experiment [1], -20.5% (inactive) in experiment [3], -1.63% (inactive) in experiment [7] and -34.1% (inactive) in experiment [8]. Moreover, in experiment [2], the inhibition of aggregation is 19.5% (inactive). Besides, the nuclei count in experiment [2] is 90.6%; in experiment [3], 111%. Moreover, the fluorescence slope in experiment [4] was -0.544 (inactive). In addition, the NADPH fluorescence slope in experiment [5] was 2.4e-05 (inactive). The slope in experiment [6] is 0.00536 (inactive).

In the case of `COc1cccc2sc(NC(=O)c3ccc(S(=O)(=O)N4CCOCC4)cc3)nc12`, the cell count in experiment [1] is 357. For the same molecule, the inhibition was 0.5% (inactive) in experiment [1], -21% (inactive) in experiment [3], 10.2% (inactive) in experiment [7] and 9.3% (inactive) in experiment [8]. Besides, the inhibition of aggregation in experiment [2] was 8.5% (inactive). The nuclei count turned out to be 74.7% in experiment [2] and 104% in experiment [3]. For the same molecule, the fluorescence slope in experiment [4] was -0.289 (inactive). The NADPH fluorescence slope in experiment [5] was -2.5e-05 (inactive). In experiment [6], the slope was 0.00479 (inactive).

Take `COC(=O)c1ccc(C)c(NS(=O)(=O)c2ccc3c(c2)OCCO3)c1`: in experiment [1], the cell count was found to be 263. Further, the inhibition in experiment [1] was 12.5% (inactive); in experiment [3], -60.4% (inactive); in experiment [7], 43.8% (inactive); in experiment [8], 58.5% (active). Further, in experiment [2], the inhibition of aggregation is 22.6% (inactive). In addition, the nuclei count in experiment [2] was determined as 56.8%; in experiment [3], 94%. For the same molecule, in experiment [4], the fluorescence slope is -0.393 (inactive). Also, the NADPH fluorescence slope in experiment [5] was -5.8e-05 (inactive). Besides, the slope in experiment [6] was 0.00526 (inactive).
